The values below come from PubChem BioAssay AID686978 (National Center for Advancing Translational Sciences (NCATS), 2013).

Hit rate of the full screen: of about 420,000 compounds, about 64,000 (15%) were called active. About 27% were inconclusive and are not listed. Calls come from the whole dose curve; as a rule, active = well fitted inhibition curve with a large enough effect; inconclusive = small, poorly fitted or top-dose-only effect; inactive = flat fitted curve, though single readings scatter. Not all results are given here. Where a call stands in place of a potency, no number is given.
Potency is the fitted concentration of half-maximal effect.

The test is described as follows: qHTS for Inhibitors of human tyrosyl-DNA phosphodiesterase 1 (TDP1): qHTS in cells in absence of CPT. Note: nearly all actives have a fitted effect of over 55% in size. The note with it: DT40 Tdp1-/- hTDP1 cells, no CPT, ATP luminescence, 48 h; activity change, negative = growth inhibition: at 46.2 µM (top of the series). In outline: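 Cells were dispensed at 400 per well, compounds added by pin tool, plates incubated ≥48 hr at 37 °C, then CellTiter-Glo added for 30 min at room temperature before luminescence reading. Line: DT40 Tdp1-/- complemented with hTDP1; camptothecin omitted.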
In the case of `Cc1ccc(-c2noc(CC(c3ccccc3)c3ccccc3)n2)cc1`, the Potency entry was “inactive”.

As for `Cc1cccc(C)c1NC(=O)Nc1ccccc1-n1ccnc1`, the Potency result was “inactive”.

Turning to `O=C(N[C@H]1C/C=C\C(c2cccc(F)c2)N(Cc2ccccc2)C(=O)C1)OCC1c2ccccc2-c2ccccc21` (stereo not given in full), the Potency is 20.6 µM (active).

As to `CC(=O)Nc1ccc(S(=O)(=O)NCC2CCC(C(=O)NCCc3ccccc3)CC2)cc1` (stereo not given), the Potency entry is “inactive”.

As for `CC(=O)Nc1cccc(-c2cc(NC=O)c3ncc(-c4ccc(F)c(Cl)c4)n3c2)c1`, the Potency is 16.4 µM (active).

Regarding `S=C(NCC1COc2ccccc2O1)Nc1ccc(Br)cc1` (stereo not given), the Potency is 23.1 µM (active).

For `Cc1noc(COc2ccccc2OCc2onc(C)c2Cl)c1Cl`, the Potency entry is “inactive”.

Consider `CCOC(=O)/C(C#N)=C/c1ccc(N2CCCCC2)cc1`, for which the Potency entry is “inactive”.

`CCOc1ccc(CCNC(=O)c2c(C)oc3ncn(C)c(=O)c23)cc1`: the Potency entry was “inactive”.

`CCCCOc1ccc(C(=O)NN2CCN(C)CC2)cc1`: the Potency result was “inactive”.

As for `COc1ccc(CNC(=O)C2=Cc3cccc(OC)c3OC2)cc1OC`, the Potency entry is “inactive”.

As to `CNc1cc(-c2c(OC)cccc2OC)ncn1`, the Potency result is “inactive”.

Consider `O=C(Cn1c(=S)nc2ccccn21)N1CCc2ccccc2C1`, for which the Potency entry was “inactive”.

As to `O=C(NCc1ccco1)/C(=C/c1cccc([N+](=O)[O-])c1)NC(=O)c1ccco1`, the Potency result is “inactive”.

On to `Cn1c(-c2ccc(C(=O)c3ccccc3)s2)nc2ccccc21`, for which the Potency result was “inactive”.

`COc1ccc([C@H]2CC(=O)C=C(c3ccc(C)cc3)C2)cc1`: the Potency entry was “inactive”.

For `CCCn1c(=S)[nH]c2ccc(C(F)(F)F)cc21`, the Potency result is “inactive”.

With `COC(=O)COc1ccc(S(=O)(=O)Nc2ccc(NC(C)=O)cc2)cc1`, the Potency result was “inactive”.

As for `O=C(CN1CCN(c2ccc(O)cc2)CC1)Nc1cc(S(=O)(=O)N2CCOCC2)ccc1Cl`, the Potency was 13 µM (active).

Take `CN(C(=O)Nc1ccc(Cl)cc1)n1cnc2ccccc2c1=O`: the Potency entry is “inactive”.

For the compound `CCc1ccc(CNC(=O)C2CCN(c3nn4cc(-c5ccc(F)cc5)nc4s3)CC2)cc1`, the Potency entry was “inactive”.

As for `O=C(c1ccc[nH]c1=S)N1CCN(S(=O)(=O)c2ccc(Br)cc2Cl)CC1`, the Potency entry is “inactive”.

As to `COc1ccc(S(=O)(=O)N2CCN(c3ccc(F)cc3)CC2)cc1-c1noc(C)n1`, the Potency result was “inactive”.

Turning to `Nc1nonc1-c1noc(-c2ccc(Br)o2)n1`, the Potency entry was “inactive”.

On to `CC(=O)c1cccc(OCC(=O)OCC(=O)Nc2cc(S(=O)(=O)N3CCCCC3)ccc2C)c1`, for which the Potency result is “inactive”.

As for `Cc1cccc(CSc2nnc(Cn3c(=O)sc4ccccc43)n2C)c1`, the Potency entry is “inactive”.

Turning to `O=C(COC(=O)CCc1c[nH]c(=O)[nH]1)Nc1ccccc1Cl`, the Potency result was “inactive”.

In the case of `COc1cc(/C=C2/SC(=S)N(Cc3ccccc3)C2=O)cc(OC)c1O`, the Potency entry was “inactive”.

Take `CCOC(=O)CCCNC(=O)COC(=O)c1cc(Br)c(Br)s1`: the Potency result is “inactive”.

As to `Cc1cc2nc3n(c2cc1C)CC1CC(C(=O)NCCC(C)C)N(C)C31` (stereo not given), the Potency entry was “inactive”.

With `N#Cc1c(C(F)(F)F)cc(-c2ccccc2)nc1SCC(=O)N1CCOCC1`, the Potency entry is “inactive”.

For `COc1cccc(NC(=O)c2ccccc2SC)c1`, the Potency entry was “inactive”.

Consider `COc1ccc(Cl)cc1NC(=O)CN(C)C(=O)c1cc(-c2cccs2)nn1-c1ccccc1`, for which the Potency is 18.4 µM (active).

Turning to `NC(Cc1ccccc1)c1csc(Nc2cc(Oc3ccccc3)ncn2)n1` (stereo not given), the Potency is 16.4 µM (active).

Regarding `CCOC(=O)COc1cc(OCC(=O)OCC)c2c(=O)cc(-c3ccccc3)oc2c1`, the Potency entry is “inactive”.

`CCCN(CC(=O)Nc1ccccc1C)C(=O)c1ccc2[nH]c3c(c2c1)CC(C)CC3` (stereo not given): the Potency is 20.6 µM (active).

In the case of `COc1ccc(NS(=O)(=O)c2cc(NC(=O)/C=C/c3cc(OC)c(OC)c(OC)c3)ccc2N2CCCCC2)cc1`, the Potency entry is “inactive”.

On to `Cc1nn(-c2ccccc2)c2c1C(=O)NC(=O)C(C)(C)C2`, for which the Potency entry is “inactive”.

`Cc1ccc(S(=O)(=O)Nc2nc(N)n(-c3ccccc3)n2)cc1`: the Potency entry was “inactive”.

With `Cc1nn(-c2ccccc2)c(C)c1NC(=O)COc1ccc(Cl)cc1Cl`, the Potency is 9.2 µM (active).

For the compound `O=C1OC[C@@H]2CCCN2C(=O)[C@H](CC(=O)N(CCO)Cc2ccccc2)C/C=C\CC[C@@H]1Cc1ccc(F)cc1`, the Potency is 18.4 µM (active).

For the compound `CCCNC(=O)CCc1c(C)nc2c(c(C)nn2-c2ccccc2)c1C`, the Potency entry is “inactive”.

With `COc1ccc(N2CCN(C(=O)C3CCN(C(=O)c4ccccc4Cl)CC3)CC2)cc1`, the Potency entry is “inactive”.

For `Cc1nnc(SCC2=C(C(=O)O)N3C(=O)C(NC(=O)Cn4nc(C)c(Cl)c4C)C3SC2)s1` (stereo not given), the Potency entry is “inactive”.

Regarding `Cc1cc(C)c2c(=O)n3c(nc2c1)C(CC(C)C)NC(=O)c1cc2ccccc2cc1-3` (stereo not given), the Potency was 4.61 µM (active).

In the case of `O=C(/C=C/c1ccccc1Cl)Nc1ccc(S(=O)(=O)Nc2ncccn2)cc1`, the Potency entry is “inactive”.

With `CCc1nnc(SCc2cccc(F)c2)nc1CC`, the Potency result was “inactive”.

In the case of `NC(=O)Nc1ccc(C(=O)OCC(=O)NC2CCCc3ccccc32)cc1` (stereo not given), the Potency entry is “inactive”.

For `CCC(Sc1nncn1C)C(=O)Nc1nnc(-c2ccc(Cl)cc2)s1` (stereo not given), the Potency result was “inactive”.

In the case of `COc1ccc(OCC(=O)NCCS(=O)(=O)N2CCN(c3ccc(F)cc3)CC2)cc1`, the Potency entry is “inactive”.

As to `Cc1cc(C(=O)N/N=C/c2ccc(N3CCOCC3)cc2)c(C)o1`, the Potency entry is “inactive”.

For `CC(=O)c1ccc(NC(=S)NC(=O)CC(C)C)cc1`, the Potency entry is “inactive”.

With `COc1ccc(NC(=O)c2cc(-c3ccc(C)cc3)on2)cc1`, the Potency result is “inactive”.

Take `CC(C)(C)c1ccc(NC(=O)NCc2ccco2)cc1`: the Potency was 14.6 µM (active).

Consider `CCCCNC(=O)C1(c2ccc(OC)cc2)CCOCC1`, for which the Potency entry was “inactive”.

With `CC(C)(C)NC(=O)C(c1ccncc1)N(C(=O)CNC(=O)c1ccco1)c1ccc2c(c1)OCO2` (stereo not given), the Potency result was “inactive”.

Take `Cc1cccc(C(=O)OCC(=O)NC(C)C2CC3CCC2C3)c1O` (stereo not given): the Potency was 16.4 µM (active).

As for `CC(C)C(=O)N1CC(=O)Nc2ccc(F)cc2C1c1ccc(F)cc1` (stereo not given), the Potency result was “inactive”.

Turning to `CC(C)n1c(=O)[nH]c2cc(C(=O)Nc3ccccc3)ccc21`, the Potency result was “inactive”.

Turning to `O=C(CSc1ccc2nnc(-c3ccccc3)n2n1)N1CCCc2ccccc21`, the Potency entry was “inactive”.

`O=C(Nc1ccc(Cl)c(Cl)c1)N1CC=C(c2ccccc2)CC1`: the Potency was 20.6 µM (active).

For `CS(=O)(=O)c1ccc(-c2nnc(NC(=O)c3ccc4c(c3)OCCO4)o2)cc1`, the Potency result is “inactive”.

Turning to `CCCNC(=O)c1cc(C2CCCCN2S(=O)(=O)c2cn(C)cn2)on1` (stereo not given), the Potency result is “inactive”.

As for `COc1ccccc1C(=O)NC(CCSC)C(=O)NNC(=O)c1ccccc1C` (stereo not given), the Potency result is “inactive”.

As to `COc1cccc(CNS(=O)(=O)c2csc(C(N)=O)c2)c1`, the Potency result was “inactive”.

For `O=C(COC(=O)c1ccc(Br)o1)NC12CC3CC(CC(C3)C1)C2`, the Potency result is “inactive”.

As for `COCCCNC(=O)c1ccc(CNS(=O)(=O)c2ccc(NC(C)=O)cc2)cc1`, the Potency entry was “inactive”.

As for `COc1ccccc1NC(=O)CSc1nnc(C)n1CC1CCCO1` (stereo not given), the Potency result was “inactive”.

For the compound `O=C(O)C1CCCN1S(=O)(=O)c1ccc(Br)cc1` (stereo not given), the Potency entry is “inactive”.

Consider `COc1ccc(OC)c(S(=O)(=O)N2CCCC(C(=O)N3CCC(C(N)=O)CC3)C2)c1` (stereo not given), for which the Potency entry is “inactive”.

On to `COc1ccc(C(CC(=O)Nc2ccc(C)cc2)NC(=O)C(F)(F)F)cc1` (stereo not given), for which the Potency result is “inactive”.

Turning to `COc1ccc(-c2ccc(=O)n(CC(=O)Nc3ccc(Br)cc3F)n2)cc1`, the Potency entry was “inactive”.

`CCCCC1N2CC3([N+](=O)[O-])CN1CC([N+](=O)[O-])(C2)C3(C)C` (stereo not given): the Potency entry was “inactive”.

`CSc1cccc(NC(=S)N(C(C)C)C(C)c2ccccn2)c1` (stereo not given): the Potency was 8.2 µM (active).

Take `Cc1cccc(NC(=O)C2CCCN(C(=O)Nc3ccc(F)cc3)C2)c1C` (stereo not given): the Potency entry was “inactive”.

`O=C(COc1nc2ccccc2nc1N1CCOCC1)NCC(F)(F)F`: the Potency entry is “inactive”.

Turning to `CC(N)=NCc1cccc(CN)c1`, the Potency result was “inactive”.

As to `CCNCCC(=O)N1c2ccccc2Sc2ccc(NC(=O)OCC)cc21`, the Potency is 13 µM (active).

`NC(=O)Cc1nc2scc(-c3ccc(Cl)cc3)c2c(=O)[nH]1`: the Potency entry is “inactive”.

On to `Cc1ccc(S(=O)(=O)N2CCCCC2)cc1NC(=O)[C@@H]1CCCN1C(=O)c1cccs1`, for which the Potency entry is “inactive”.

With `Cc1ccccc1CNC(=O)CCCn1nc(C)c2sc3ccccc3c2c1=O`, the Potency is 20.6 µM (active).

On to `CCN(CC)CCn1cnc2c1c(=O)[nH]c(=O)n2Cc1ccccc1`, for which the Potency entry is “inactive”.

Turning to `COc1ccc(NC(=O)COC(=O)CNC(=O)C2CCCCC2)cc1`, the Potency result was “inactive”.

Regarding `CC(=O)Nc1ccc(S(=O)(=O)NC2(C(F)(F)F)C(=O)NC(C)=C2C#N)cc1` (stereo not given), the Potency entry is “inactive”.

`O=C(Nn1cnc2ccccc2c1=O)c1ccc(F)cc1Cl`: the Potency result was “inactive”.

Regarding `COC(=O)C(C)NC(=O)COc1ccc2ccccc2c1` (stereo not given), the Potency result was “inactive”.

For `CCOc1ccc2nc(NCCNS(=O)(=O)c3ccccc3)c(C#N)cc2c1`, the Potency result is “inactive”.

`Cc1ccc(C(NC(=O)N2CCCC2)C(Cl)(Cl)Cl)cc1F` (stereo not given): the Potency is 20.6 µM (active).

Consider `O=C(C1CCCO1)N1CCN(C(=O)C23CC4CC(CC(C4)C2)C3)CC1` (stereo not given), for which the Potency entry was “inactive”.

Regarding `CN1CCN(C(=O)C2C3C=CC(C3)C2C(=O)O)CC1` (stereo not given), the Potency result is “inactive”.

Regarding `CN(C(=O)COC(=O)CNC(=O)C12CC3CC(CC(C3)C1)C2)c1ccccc1`, the Potency entry was “inactive”.

Turning to `Brc1ccc(C2CC(c3ccccc3)=Nc3ccccc3N2)cc1` (stereo not given), the Potency was 23.1 µM (active).

As to `CCC(=O)c1cc2c(cc1NC(=O)c1cccs1)OCCO2`, the Potency entry was “inactive”.

Regarding `CC1=NC2(CCCc3c2no[n+]3[O-])N(O)C1(C)C` (stereo not given), the Potency result is “inactive”.

On to `Cc1cc(C(=O)CCl)c(C)n1CC1COc2ccccc2O1` (stereo not given), for which the Potency is 2.59 µM (active).

For `Cc1cc(C)n2nc(C(=O)NC(C)(C)C)nc2n1`, the Potency entry was “inactive”.

With `COCCNC(=O)CN(Cc1ccco1)C(=O)CCC(=O)Nc1nccs1`, the Potency result was “inactive”.

With `CC(C)(C)NS(=O)(=O)CC12CCC(CC1=O)C2(C)C` (stereo not given), the Potency entry is “inactive”.

Take `CC1CCCCC12NC(=O)N(CC(=O)OCC(=O)NCc1ccc(F)cc1)C2=O` (stereo not given): the Potency entry was “inactive”.

With `N#Cc1c(NC(=O)c2ccc(N3CCOCC3)c([N+](=O)[O-])c2)sc2c1CCCC2`, the Potency is 6.51 µM (active).

With `CCOC(=O)c1cccnc1NC(=O)c1ccncc1`, the Potency result was “inactive”.

As for `COc1ccccc1NC1=NC(c2ccc(Cl)cc2)N=C(N)N1` (stereo not given), the Potency was 5.8 µM (active).

With `Cc1cc(NC(=O)COC(=O)COc2ccc(Cl)cc2C)c([N+](=O)[O-])cc1C`, the Potency entry is “inactive”.

In the case of `CCNC(=O)C1CCCN(C(=O)c2cc(F)ccc2C)CC1` (stereo not given), the Potency result was “inactive”.

Regarding `CCc1nn(CC(=O)N2CCN(c3cc(C)ccc3C)CC2)c(=O)c2cc3occc3n12`, the Potency entry was “inactive”.
